Peg3 promoter – inhibitors of Peg3 promoter | AID 588405 | 360,000 compounds, 1.7% hits | inhibition, % at 20 µM | HeLa PEG-Prom luciferase reporter, luminescence, overnight;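 active = inhibition of at least 50% at 20 µM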
Shn3 inh set2 – inhibitors of Schnurri-3 3'UTR reporter in osteoblasts | Clone20 osteoblast Shn3 3'UTR firefly luciferase, 24 h | 360,000 compounds, 0.52% hits | inhibition, % at 12.5 µM;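 active = mean inhibition of at least 75% with every replicate also reaching 75%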;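 also: 0% = median of neutral control wells and 100% = pilot-screen positive control compound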
HIF-2a block – blocks HIF-2a reporter activity; 786-0 RCC cells HIF-2a reporter, luciferase luminescence, overnight; inhibition, % at 18.8 µM; 360,000 compounds, 0.72% hits; AID 624352;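 active = inhibition of the luminescence signal of 40% or more relative to plate controls, in a single-dose primary screen at 18.75 µM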
KKLEB tox – counter-screen for CF NF-kB inhibitors: cytotoxicity; KKLEB CF airway cells viability, ATPlite luminescence, overnight; stronger effect = lower value; cells stimulated with P. aeruginosa culture filtrate; activity change (cytotoxicity), % at 5 µM; 360,000 compounds, 0.36% hits;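 active = corrected activity change at or below -50% at 5 µM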
CF NFkB inh – blocks PAF-induced NF-kB reporter in cystic fibrosis cells; KKLEB NF-kB-GFP reporter, GFP fluorescence overnight; inhibition, % at 5 µM; AID 588850; 360,000 compounds, 0.86% hits;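 active = at least 50% inhibition at 5 µM, scaled per plate between neutral and stimulator controls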;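 also: PAF is a Pseudomonas aeruginosa culture filtrate used as stimulus; plate controls were PAF-stimulated DMSO wells for no effect and unstimulated DMSO wells for full effect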
* = called active by the depositor. Shown are actives, neighbours in structure and some others; about 2.6% of the full set was active somewhere.

Results for Cc1cc2c(OCC(O)CNCc3ccco3)cccc2[nH]1 (stereo unspecified) ?
Peg3 promoter: 15.4; Shn3 inh set2: 2.3; HIF-2a block: 10.2; KKLEB tox: 0.4; CF NFkB inh: 3.6

How did Cc1ccc2ccc(C(Nc3ccccn3)c3ccccc3)c(O)c2n1 (stereo unspecified) do in these assays?
Peg3 promoter: 4.5; Shn3 inh set2: 6.8; HIF-2a block: 12.6; KKLEB tox: 7.2; CF NFkB inh: 0.7

Results for COc1cc(OC)c2c(c1O)OC(c1ccccc1)CC2=O (stereo unspecified) ?
Peg3 promoter: -9.5; Shn3 inh set2: 5.7; HIF-2a block: 5.5; KKLEB tox: 13.6; CF NFkB inh: -15.8

What do the screens show for `Cc1ccc(C)c(NC(=O)C(Sc2nc3ccccc3c(=O)n2CC(C)C)c2ccccc2)c1` (stereo unspecified)?
Peg3 promoter: 56.8*; Shn3 inh set2: 70.1; HIF-2a block: -6.3; KKLEB tox: -93.3*; CF NFkB inh: 105.0*

How did Cc1cc(NC(=O)CCN2C(=O)c3ccccc3C2=O)no1 do in these assays?
Peg3 promoter: 5.6; Shn3 inh set2: -2.4; HIF-2a block: 11.8; KKLEB tox: 0.9; CF NFkB inh: 9.2

Results for CCN(CC)C(=O)/C(=C/c1cccc([N+](=O)[O-])c1)NC(=O)c1ccco1 ?
Peg3 promoter: 10.9; Shn3 inh set2: 35.5; HIF-2a block: 10.0; KKLEB tox: -1.2; CF NFkB inh: -8.4

What do the screens show for `CCOC(=O)c1c(N2C(=O)C=CC2=O)sc(C)c1C`?
Peg3 promoter: 105.1*; Shn3 inh set2: 81.5; HIF-2a block: 46.8*; KKLEB tox: 1.7; CF NFkB inh: 22.3

Results for COc1ccc(OC)c2cc3ccccc3cc12 ?
Peg3 promoter: 54.9*; Shn3 inh set2: 11.7; HIF-2a block: -28.9; KKLEB tox: -3.0; CF NFkB inh: -52.6

How did CCN1CCN(c2ccc(S(=O)(=O)N3CCCCC3)cc2NC(=O)/C=C/c2ccc(Cl)cc2)CC1 do in these assays?
Peg3 promoter: 84.6*; Shn3 inh set2: -23.2; HIF-2a block: -1.6; KKLEB tox: -9.4; CF NFkB inh: 7.6

What do the screens show for `CN(C)S(=O)(=O)c1cccc(NC(=O)c2cccc(S(=O)(=O)N3CCc4ccccc43)c2)c1`?
Peg3 promoter: 37.6; Shn3 inh set2: 91.7*; HIF-2a block: 21.9; KKLEB tox: -5.5; CF NFkB inh: 19.5

What do the screens show for `C[C@@H](NCCc1ccc(O)cc1)[C@@H](O)c1ccc(O)cc1`?
Peg3 promoter: -4.8; Shn3 inh set2: 8.2; HIF-2a block: 22.8; KKLEB tox: 21.3; CF NFkB inh: 26.4

What do the screens show for `O=C(NC1CCN(c2ncccn2)CC1)c1c(F)cccc1F`?
Peg3 promoter: -4.2; Shn3 inh set2: -7.5; HIF-2a block: 1.8; KKLEB tox: -7.6; CF NFkB inh: 8.6

How did Cc1ccccc1CN1C(=O)c2ccccc2C1c1nnnn1-c1ccc2c(c1)OCCO2 (stereo unspecified) do in these assays?
HIF-2a block: 2.2

Results for Cn1cc(C(=O)c2ccc(Cl)cc2Cl)cc1C(=O)N/N=C(\N)COc1ccc(Cl)cc1 ?
Peg3 promoter: 52.6*; Shn3 inh set2: 18.2; HIF-2a block: 29.5; KKLEB tox: 0.8; CF NFkB inh: 5.1

How did CCc1ccc2c(c1)C1(NN=C(c3ccc(C)cc3)S1)C(=O)N2 (stereo unspecified) do in these assays?
Peg3 promoter: 48.0; Shn3 inh set2: -4.8; HIF-2a block: 89.3*; KKLEB tox: -11.8; CF NFkB inh: 1.8

Results for CCOC(=O)c1ccc(Nc2cc(C)nc(N3CCOCC3)n2)cc1 ?
Peg3 promoter: 54.8*; Shn3 inh set2: -3.6; HIF-2a block: 10.7; KKLEB tox: -5.9; CF NFkB inh: 18.1

What do the screens show for `O=c1c(Cl)c(Cl)cnn1Cc1ccc(F)cc1`?
Peg3 promoter: 73.9*; Shn3 inh set2: -2.8; HIF-2a block: 14.1; KKLEB tox: -4.8; CF NFkB inh: 34.7

How did COc1cccc(CN2CCN(C(=O)[C@H]3O[C@@H](n4cnc5c(N)ncnc54)[C@H](O)[C@@H]3O)CC2=O)c1 do in these assays?
Peg3 promoter: -7.3; Shn3 inh set2: -26.3; HIF-2a block: 3.4; KKLEB tox: -1.8; CF NFkB inh: 4.3

How did COc1ccc(-c2csc(NC(=O)c3ccc(OCC(=O)N4CCOCC4)c(OC)c3)n2)cc1OC do in these assays?
Peg3 promoter: 92.2*; Shn3 inh set2: 16.2; HIF-2a block: 14.8; KKLEB tox: -6.9; CF NFkB inh: -7.3

Results for Cc1cc(C)c2nc(N(CCCN(C)C)C(=O)c3ccc4c(c3)OCCO4)sc2c1 ?
Peg3 promoter: 97.7*; Shn3 inh set2: 8.8; HIF-2a block: -43.1; KKLEB tox: -17.0; CF NFkB inh: 25.9

What do the screens show for `Cc1ccc(/C=C2\SC(=S)N(CCCC(=O)Nc3ccccc3C(=O)O)C2=O)cc1`?
Peg3 promoter: 46.5; Shn3 inh set2: 25.4; HIF-2a block: 87.4*; KKLEB tox: 12.9; CF NFkB inh: 0.5

How did CCOc1ccc(N2CC(NC(=O)c3cccc4ccccc34)CC2=O)cc1 (stereo unspecified) do in these assays?
Peg3 promoter: 3.3; Shn3 inh set2: 8.1; HIF-2a block: 3.0; KKLEB tox: 10.5; CF NFkB inh: 2.2

How did Cc1cc(N2CCN(C)CC2)nc2ccc(NC(=S)N3CCN(c4ccc(Cl)cc4)CC3)cc12 do in these assays?
Peg3 promoter: -27.2; Shn3 inh set2: 2.6; HIF-2a block: 7.8; KKLEB tox: -1.3; CF NFkB inh: 2.1

How did NCc1ccc(S(N)(=O)=O)cc1 do in these assays?
Peg3 promoter: 8.4; Shn3 inh set2: -1.5; HIF-2a block: 1.6; KKLEB tox: -50.8*; CF NFkB inh: 4.4

Results for Cc1ccc(NC2=C(Cl)C(=O)c3ccccc3C2=O)cc1 ?
Peg3 promoter: 95.8*; Shn3 inh set2: -59.3; HIF-2a block: -55.0; KKLEB tox: 6.1; CF NFkB inh: 15.9

Results for N=C1S/C(=C\c2ccc(-c3cccc(Cl)c3)o2)C(=O)N1c1nccs1 ?
Peg3 promoter: 104.5*; Shn3 inh set2: inconclusive; HIF-2a block: 1.1; KKLEB tox: 11.7; CF NFkB inh: -59.3

What do the screens show for `O=C(NC(c1ccc(F)cc1)c1cnccn1)C1CCN(CCOc2ccc(Cl)cc2Cl)CC1` (stereo unspecified)?
Peg3 promoter: 0.4; Shn3 inh set2: -4.7; HIF-2a block: -9.3; KKLEB tox: -7.9; CF NFkB inh: -5.8

What do the screens show for `Cc1cc(N/N=C/c2ccccc2Cl)nc(NCc2ccccc2)n1`?
Peg3 promoter: -114.2; Shn3 inh set2: 32.0; HIF-2a block: -171.6; KKLEB tox: -27.5; CF NFkB inh: 6.8

What do the screens show for `O=C(NC(c1ccc(Cl)cc1)c1cccnc1)C1CCN(CCOc2ccc(Cl)cc2Cl)CC1` (stereo unspecified)?
Peg3 promoter: 62.5*; Shn3 inh set2: -7.1; HIF-2a block: -5.4; KKLEB tox: -12.0; CF NFkB inh: 16.4

Results for O=C1C(=O)N(CCS(=O)(=O)c2ccccc2)c2ccc(Cl)cc21 ?
Peg3 promoter: 64.0*; Shn3 inh set2: -7.2; HIF-2a block: 7.3; KKLEB tox: -8.2; CF NFkB inh: -0.1

Bioassay records from PubChem BioAssay.
